Results: PubChem BioAssay
Activity calls are given as the source filed them.

Assays:
[1] = small molecules captured by biotinylated probe aFSTL3 – biochemical, small-molecule microarray, fluorescence 635/667, stem cell growth factor project, primary screen (AID 1064); details: higher = more signal;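 also: measures binding of the biotinylated anti-FSTL3 antibody to printed compounds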
[2] = binders from COS7 lysate, DM2A8 probe, primary screen, torsin A project, cell lysate, small-molecule microarray, fluorescence 635/667 (AID 1065); details: higher = more signal, COS7 lysate expressing mutant human TOR1A
[3] = small molecules captured by biotinylated probe aFGF2 – biochemical, small-molecule microarray, fluorescence 635/667, stem cell growth factor project, primary screen (AID 1067); details: higher = more signal;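 also: measures binding of biotinylated aFGF2 protein to printed compounds on slides; z-score merges feature fluorescence and signal-to-noise across triplicate slides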
[4] = small molecules captured by biotinylated probe aFGF10 – biochemical, small-molecule microarray, fluorescence 635/667, stem cell growth factor project, primary screen (AID 1071); details: higher = more signal;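 also: score merges 667 nm spot intensity and signal to noise from triplicate slides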
[5] = molecular target: Neurogenic locus notch homolog protein 2 (Homo sapiens) (UniProt Q04721); test: small molecules binding Notch2 protein – biochemical, small-molecule microarray, 635 nm fluorescence, stem cell growth factors, primary screen (AID 1073); details: higher = more signal
[6] = molecular target: Pro-neuregulin-1, membrane-bound isoform (Homo sapiens) (UniProt Q02297); test: small molecules binding neuregulin-1 protein – biochemical, small-molecule microarray, fluorescence 635/667, psychiatric disease protein project, primary screen (AID 1075); details: NRG1 binding, 635 nm fluorescence, higher = more signal;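 also: score combines 667 nm spot fluorescence with signal to noise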
[7] = tested on: Neuregulin-1 EGF-like domain; test: small molecules binding NRG1 EGF domain – biochemical, small-molecule microarray, 635 nm fluorescence, primary screen (AID 1081); details: higher = more signal;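 also: binding of the protein to compounds printed on small-molecule microarray slides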
[8] = FRG1 expression reporter modulators in myotubes – cell-based, C2C12 myotubes, firefly/Renilla luciferase, luminescence, FRG1 inhibition for FSHD, primary screen (AID 1084); details: FRG1 promoter luciferase, higher = more signal, called active from +8 up or from −8 down
[9] = small molecules captured by biotinylated probe aFST – biochemical, small-molecule microarray, fluorescence 635/667, stem cell growth factor project, primary screen (AID 1086); details: higher = more signal;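 also: score merges 667 nm fluorescence with signal-to-noise of each printed compound spot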
[10] = binders of probe aHhip on microarray, primary screen, stem cell growth factor project, biochemical, small-molecule microarray, fluorescence 635/667 (AID 1087); details: higher = more signal;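 also: score merges spot fluorescence at 667nm with spot signal to noise ratio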
[11] = tested on: PRMT1 (protein arginine N-methyltransferase 1); test: small molecules binding arginine methyltransferase PRMT1 – biochemical, small-molecule microarray, 635 nm fluorescence, primary screen (AID 1088); details: higher = more signal;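 also: binding of Prmt1 protein to compounds spotted on small-molecule microarray slides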
[12] = growth effects on S. cerevisiae YJM789 – YJM789 clinical isolate, OD600, 24 h, basal, primary screen (AID 1089); details: higher = more signal, called active from +8 up or from −8 down;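 also: growth of clinical yeast isolate S. cerevisiae YJM 789 seeded 1000 cells per well; test concentration not given here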
[13] = S. pombe growth modifiers, basal conditions – strain 972, OD600, 24 h, no modulator, primary screen (AID 1090);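 also: basal condition with compound alone and no growth modifier present; test concentration not given here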; details: S. pombe 972 growth, higher = more signal, called active from +8 up or from −8 down
[14] = budding yeast growth modifiers under rapamycin – strain BY4716, OD600, 96 h, primary screen (AID 1091); also: test concentration not given here; details: S. cerevisiae BY4716 + rapamycin, higher = more signal, called active from +8 up or from −8 down
[15] = molecular target: Torsin-1A-interacting protein 2 (Homo sapiens) (UniProt Q8NFQ8); test: small molecules binding lysate-expressed LULL1 – cell lysate, human LULL1 lysate, 635/667 nm fluorescence, primary screen (AID 1092); details: small-molecule microarray, hLULL1 lysate binding, 635 nm fluorescence; higher = more signal;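 also: probe is lysate of COS7 cells overexpressing human LULL1; score merges per-feature 667 nm fluorescence with signal-to-noise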
[16] = optical density change of DRC41 E. coli – strain DRC41, OD650, 24 h, E. coli filamentation project, primary screen (AID 1093);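 also: MC1000 strain lacking acrAB efflux and sulA so SOS filamentation is blocked; test concentration not given here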; details: E. coli DRC41 growth, higher = more signal, called active from +8 up or from −8 down
[17] = probe aLefty2 binding to arrayed compounds – biochemical, biotinylated probe, 635/667 nm fluorescence, primary screen (AID 1094); details: small-molecule microarray, higher = more signal;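 also: score merges spot fluorescence near 667 nm with spot signal-to-noise ratio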
[18] = tested on: Noggin (protein binding on small-molecule microarray); test: small molecules binding Noggin protein – biochemical, 635/667 nm fluorescence, primary screen (AID 1095); details: 635 nm fluorescence, higher = more signal;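 also: score merges 667 nm feature fluorescence with signal to noise over triplicate slides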
[19] = molecular target: Neurogenic locus notch homolog protein 3 (Homo sapiens) (UniProt Q9UM47); test: small molecules binding NOTCH3 protein – biochemical, 635/667 nm fluorescence, primary screen (AID 1096); details: small-molecule microarray, 635 nm fluorescence, higher = more signal
[20] = probe aEGFR binding to arrayed compounds – biochemical, biotinylated probe, 635/667 nm fluorescence, primary screen (AID 1097); details: small-molecule microarray, higher = more signal;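 also: probe is a biotinylated anti-EGFR antibody binding compounds printed on slides; score combines fluorescence near 667 nm and signal to noise of each spot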

Neurogenic locus notch homolog protein 2 (Homo sapiens), sequence (Q04721 whole entry, looked up, canonical isoform): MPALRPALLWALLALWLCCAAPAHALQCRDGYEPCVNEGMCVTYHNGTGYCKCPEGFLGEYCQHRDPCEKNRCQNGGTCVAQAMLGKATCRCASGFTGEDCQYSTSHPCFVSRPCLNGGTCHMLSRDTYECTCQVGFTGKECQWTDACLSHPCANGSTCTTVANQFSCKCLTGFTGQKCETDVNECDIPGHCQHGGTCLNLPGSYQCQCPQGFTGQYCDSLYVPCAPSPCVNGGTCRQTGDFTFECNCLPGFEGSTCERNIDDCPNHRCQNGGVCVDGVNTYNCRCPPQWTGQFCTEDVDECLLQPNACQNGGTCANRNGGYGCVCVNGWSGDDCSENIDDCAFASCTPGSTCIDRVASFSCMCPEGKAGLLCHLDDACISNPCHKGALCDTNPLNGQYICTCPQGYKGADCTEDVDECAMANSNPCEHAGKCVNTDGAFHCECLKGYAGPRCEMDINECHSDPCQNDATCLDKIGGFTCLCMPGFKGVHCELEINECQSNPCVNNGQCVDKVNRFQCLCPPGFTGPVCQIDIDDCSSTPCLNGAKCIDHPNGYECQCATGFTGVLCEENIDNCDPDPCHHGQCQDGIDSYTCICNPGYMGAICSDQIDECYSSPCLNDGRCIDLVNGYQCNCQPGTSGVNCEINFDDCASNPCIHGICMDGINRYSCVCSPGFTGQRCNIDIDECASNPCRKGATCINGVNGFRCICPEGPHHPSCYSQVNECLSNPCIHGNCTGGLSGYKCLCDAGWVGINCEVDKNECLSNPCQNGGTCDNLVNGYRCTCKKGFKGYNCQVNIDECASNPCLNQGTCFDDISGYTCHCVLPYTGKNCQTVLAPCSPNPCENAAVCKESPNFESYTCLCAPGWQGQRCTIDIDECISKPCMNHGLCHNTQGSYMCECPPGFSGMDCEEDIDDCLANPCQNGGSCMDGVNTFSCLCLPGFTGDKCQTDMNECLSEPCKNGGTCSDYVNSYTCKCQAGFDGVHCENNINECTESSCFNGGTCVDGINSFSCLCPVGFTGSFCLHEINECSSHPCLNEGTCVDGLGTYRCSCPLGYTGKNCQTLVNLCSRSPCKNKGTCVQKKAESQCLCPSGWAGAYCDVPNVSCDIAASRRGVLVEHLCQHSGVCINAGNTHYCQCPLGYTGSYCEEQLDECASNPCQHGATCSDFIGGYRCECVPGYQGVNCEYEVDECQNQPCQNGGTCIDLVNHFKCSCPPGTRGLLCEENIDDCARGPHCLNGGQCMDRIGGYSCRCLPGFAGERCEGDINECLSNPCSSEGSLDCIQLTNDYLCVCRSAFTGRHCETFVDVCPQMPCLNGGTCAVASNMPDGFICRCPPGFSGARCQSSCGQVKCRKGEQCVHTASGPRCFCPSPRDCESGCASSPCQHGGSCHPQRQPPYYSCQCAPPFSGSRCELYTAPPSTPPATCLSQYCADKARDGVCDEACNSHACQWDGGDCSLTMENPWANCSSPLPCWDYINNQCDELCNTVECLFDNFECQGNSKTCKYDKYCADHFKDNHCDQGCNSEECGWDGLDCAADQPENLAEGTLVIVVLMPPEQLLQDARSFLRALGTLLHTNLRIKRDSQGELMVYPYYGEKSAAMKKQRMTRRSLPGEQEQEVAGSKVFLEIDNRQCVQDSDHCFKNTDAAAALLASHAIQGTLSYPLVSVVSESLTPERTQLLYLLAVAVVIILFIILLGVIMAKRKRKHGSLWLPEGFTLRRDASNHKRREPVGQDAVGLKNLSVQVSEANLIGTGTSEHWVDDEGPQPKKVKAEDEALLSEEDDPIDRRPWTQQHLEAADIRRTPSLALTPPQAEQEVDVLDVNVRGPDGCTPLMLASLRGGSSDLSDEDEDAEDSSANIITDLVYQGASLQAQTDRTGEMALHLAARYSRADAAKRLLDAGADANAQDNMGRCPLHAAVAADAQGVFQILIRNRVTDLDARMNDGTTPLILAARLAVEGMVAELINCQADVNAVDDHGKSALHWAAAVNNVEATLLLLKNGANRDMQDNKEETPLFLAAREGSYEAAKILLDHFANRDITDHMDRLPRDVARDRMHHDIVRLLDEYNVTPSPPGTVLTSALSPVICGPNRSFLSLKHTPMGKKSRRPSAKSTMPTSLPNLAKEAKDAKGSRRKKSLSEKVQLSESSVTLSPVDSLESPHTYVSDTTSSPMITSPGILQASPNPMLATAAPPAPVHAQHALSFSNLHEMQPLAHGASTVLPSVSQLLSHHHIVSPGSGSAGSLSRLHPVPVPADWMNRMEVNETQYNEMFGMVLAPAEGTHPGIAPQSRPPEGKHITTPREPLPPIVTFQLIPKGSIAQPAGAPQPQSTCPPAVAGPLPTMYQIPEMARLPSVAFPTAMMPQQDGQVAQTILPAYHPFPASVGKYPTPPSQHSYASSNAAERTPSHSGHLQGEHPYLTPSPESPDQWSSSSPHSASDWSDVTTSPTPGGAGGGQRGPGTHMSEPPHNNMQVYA
Neurogenic locus notch homolog protein 3 (Homo sapiens), sequence (Q9UM47 whole entry, looked up): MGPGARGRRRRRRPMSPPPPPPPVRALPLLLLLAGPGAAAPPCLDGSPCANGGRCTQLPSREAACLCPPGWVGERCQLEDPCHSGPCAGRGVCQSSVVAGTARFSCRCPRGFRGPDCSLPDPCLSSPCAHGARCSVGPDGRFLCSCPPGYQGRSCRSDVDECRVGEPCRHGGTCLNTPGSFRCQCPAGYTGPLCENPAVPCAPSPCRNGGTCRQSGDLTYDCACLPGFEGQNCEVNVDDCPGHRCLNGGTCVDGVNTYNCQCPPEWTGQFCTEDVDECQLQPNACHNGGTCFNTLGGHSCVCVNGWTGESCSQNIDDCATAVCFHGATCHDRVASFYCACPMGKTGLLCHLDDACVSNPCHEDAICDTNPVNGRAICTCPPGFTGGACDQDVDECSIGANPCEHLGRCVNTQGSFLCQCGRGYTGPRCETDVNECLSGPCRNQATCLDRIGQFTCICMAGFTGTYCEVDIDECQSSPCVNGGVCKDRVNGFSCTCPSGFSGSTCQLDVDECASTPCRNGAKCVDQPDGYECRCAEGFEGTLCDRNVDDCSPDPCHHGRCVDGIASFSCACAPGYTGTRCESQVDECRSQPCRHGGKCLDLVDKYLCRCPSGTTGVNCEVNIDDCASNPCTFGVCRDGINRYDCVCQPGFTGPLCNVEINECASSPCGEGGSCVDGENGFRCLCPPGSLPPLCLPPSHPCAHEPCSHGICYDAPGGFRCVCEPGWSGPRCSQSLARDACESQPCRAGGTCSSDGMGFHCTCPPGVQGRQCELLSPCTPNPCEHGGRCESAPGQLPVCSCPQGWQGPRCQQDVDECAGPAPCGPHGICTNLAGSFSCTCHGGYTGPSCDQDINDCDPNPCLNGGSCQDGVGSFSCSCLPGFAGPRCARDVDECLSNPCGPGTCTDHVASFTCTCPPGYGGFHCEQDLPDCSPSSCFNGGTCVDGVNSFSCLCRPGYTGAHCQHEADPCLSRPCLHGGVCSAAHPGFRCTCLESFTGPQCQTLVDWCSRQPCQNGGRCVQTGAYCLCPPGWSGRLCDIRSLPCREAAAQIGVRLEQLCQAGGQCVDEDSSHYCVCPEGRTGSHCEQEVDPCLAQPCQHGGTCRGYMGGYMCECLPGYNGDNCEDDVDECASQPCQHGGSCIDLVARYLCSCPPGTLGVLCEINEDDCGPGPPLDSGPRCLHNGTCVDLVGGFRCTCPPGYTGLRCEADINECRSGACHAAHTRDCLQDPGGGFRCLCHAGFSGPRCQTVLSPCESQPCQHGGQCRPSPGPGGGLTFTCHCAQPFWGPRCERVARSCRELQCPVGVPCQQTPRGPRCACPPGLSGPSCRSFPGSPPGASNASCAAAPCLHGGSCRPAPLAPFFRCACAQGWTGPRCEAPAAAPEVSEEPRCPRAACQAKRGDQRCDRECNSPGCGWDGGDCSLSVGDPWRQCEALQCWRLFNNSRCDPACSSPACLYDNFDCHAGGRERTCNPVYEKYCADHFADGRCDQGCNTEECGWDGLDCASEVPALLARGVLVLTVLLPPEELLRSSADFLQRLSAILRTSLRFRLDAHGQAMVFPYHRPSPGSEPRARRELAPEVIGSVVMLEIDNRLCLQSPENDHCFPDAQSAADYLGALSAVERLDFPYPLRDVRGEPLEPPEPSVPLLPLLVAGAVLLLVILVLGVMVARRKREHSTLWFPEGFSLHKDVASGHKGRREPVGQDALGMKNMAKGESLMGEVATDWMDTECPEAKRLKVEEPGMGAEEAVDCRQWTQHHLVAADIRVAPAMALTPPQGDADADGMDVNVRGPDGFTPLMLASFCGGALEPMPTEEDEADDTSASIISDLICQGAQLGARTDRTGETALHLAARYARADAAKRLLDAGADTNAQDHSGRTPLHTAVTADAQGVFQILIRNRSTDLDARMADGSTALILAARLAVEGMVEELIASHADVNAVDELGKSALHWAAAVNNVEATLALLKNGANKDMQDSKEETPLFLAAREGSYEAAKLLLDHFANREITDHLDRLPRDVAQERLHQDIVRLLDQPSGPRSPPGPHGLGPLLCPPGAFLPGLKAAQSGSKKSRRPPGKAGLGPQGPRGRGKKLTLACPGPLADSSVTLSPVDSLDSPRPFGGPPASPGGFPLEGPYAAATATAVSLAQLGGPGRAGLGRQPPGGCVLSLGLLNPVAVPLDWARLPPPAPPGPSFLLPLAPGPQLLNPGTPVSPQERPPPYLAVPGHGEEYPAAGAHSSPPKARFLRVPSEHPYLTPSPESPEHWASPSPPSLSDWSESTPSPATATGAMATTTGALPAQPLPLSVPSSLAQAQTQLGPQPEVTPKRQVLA

| SMILES | composite z-score [1] | composite z-score [2] | composite z-score [3] | composite z-score [4] | composite z-score [5] | composite z-score [6] | composite z-score [7] | z-score [8] | composite z-score [9] | composite z-score [10] | composite z-score [11] | z-score [12] | z-score [13] | z-score [14] | composite z-score [15] | z-score [16] | composite z-score [17] | composite z-score [18] | composite z-score [19] | composite z-score [20] |
| --- | --- | --- | --- | --- | --- | --- | --- | --- | --- | --- | --- | --- | --- | --- | --- | --- | --- | --- | --- | --- |
| COc1cccc([C@H]2Oc3ccc(OC)cc3C(=NO[C@@H](C)c3cn([C@H](CO)Cc4ccccc4)nn3)[C@@H]2O)c1 | -0.234 | -0.346 | -0.133 | 0.226 | -0.188 | 0.428 | -0.123 | 0.213 (inactive) | 0.105 | -0.134 | 0.0733 | 0.401 (inactive) | 0.0329 (inactive) | 0.0485 (inactive) | -0.123 | -0.486 (inactive) | -0.21 | -0.335 | -0.367 | -0.18 |
| CC(CCN1CCCCc2nc(C)c(C)cc21)=NO[C@@H](C)c1cn([C@H](CO)Cc2ccccc2)nn1 | 1.22 | 1.06 | -0.177 | 0.171 | 0.174 | 0.605 | 0.695 | 1.19 (inactive) | 0.163 | 0.347 | 1.03 | 0.725 (inactive) | -0.0001 (inactive) | 0.17 (inactive) | 1.16 | 0.457 (inactive) | -0.0383 | 0.377 | 0.474 | 0.0317 |
| COc1ccc(O[C@H]2C=C[C@@H](c3ccccc3)O[C@@H]2CON=C2[C@H]3CCn4c(=O)n(-c5ccccc5)c(=O)n4[C@H]3[C@H](O)[C@@H]3O[C@H]23)cc1 | -0.135 | 0.451 | -0.0973 | 0.372 | 1.24 | 0.238 | 0.63 | -0.243 (inactive) | 0.358 | 0.197 | 1.3 | -0.417 (inactive) | 0.444 (inactive) | 0.661 (inactive) | 0.86 | -0.745 (inactive) | -0.206 | 0.437 | 0.863 | 0.0009 |
| COC(=O)CC=C[C@@H](C)[C@@H](C=NO[C@@H](C)c1cn([C@H](CO)Cc2ccccc2)nn1)OC | -0.446 | 1.68 | -0.119 | -0.0052 | 0.0576 | -0.0718 | -0.265 | -0.839 (inactive) | 0.0066 | -0.34 | 1.05 | -2.66 (inactive) | -2.01 (inactive) | -0.773 (inactive) | 0.579 | -0.673 (inactive) | -0.173 | 0.719 | 0.627 | -0.114 |
| CC(C)=CCCC(C)=CCON=C1C[C@@H](O)[C@@H](O)[C@@H]2[C@@H]3C(=O)N(C[C@@H]4CCCO4)C(=O)[C@@H]3CC[C@H]12 | -0.532 | 1.78 | -0.142 | 0.508 | 0.583 | 0.447 | 1.05 | -0.0588 (inactive) | 0.417 | -0.0645 | 1.56 | 0.46 (inactive) | 0.948 (inactive) | 0.036 (inactive) | 1.39 | 0.362 (inactive) | -0.111 | 0.987 | 1.08 | 0.122 |
| COc1cccc([C@H]2Oc3ccc(OC)cc3C(=NO[C@@H]3O[C@H](COC(C)=O)[C@@H](OC(C)=O)[C@H](OC(C)=O)[C@H]3OC(C)=O)[C@@H]2O)c1 | -0.533 | 0.974 | -0.116 | 0.326 | 0.842 | -0.62 | -0.782 | 1.59 (inactive) | 0.198 | 0.0972 | 0.102 | -1.07 (inactive) | 1.14 (inactive) | -0.239 (inactive) | -0.0867 | 0.373 (inactive) | -0.119 | 0.35 | 0.615 | 0.0009 |
| O=C1C=C[C@@H](O)[C@@H]2[C@@H]3C(=O)N(c4ccc(F)cc4F)C(=O)[C@@H]3CC[C@@H]12 | -0.298 | 0.55 | -0.0493 | 0.547 | 0.611 | 0.12 | 0.384 | -0.996 (inactive) | 0.142 | -0.0994 | 0.0661 | -2.33 (inactive) | -2.21 (inactive) | -0.724 (inactive) | 0.587 | -0.421 (inactive) | -0.247 | 1.08 | 0.134 | -0.162 |
| O=C(C=Cc1ccc2c(c1)OCO2)c1ccc(F)cc1 | -0.0346 | 0.668 | 0.0173 | 0.3 | -0.207 | -0.204 | -0.0248 | 0.964 (inactive) | 0.348 | -0.0994 | -0.458 | -0.935 (inactive) | -15.1 (active) | 3.87 (inactive) | -0.779 | 0.704 (inactive) | -0.132 | 0.87 | 0.142 | 0.131 |
| CC(C)CON=C1[C@H]2CCn3c(=O)n(Cc4cc5c(cc4Cl)OCO5)c(=O)n3[C@H]2[C@H](O)[C@@H]2O[C@H]12 | -0.293 | 0.493 | -0.079 | 0.258 | 0.394 | 0.142 | 0.497 | 0.354 (inactive) | 0.0082 | 0.235 | -0.149 | 0.534 (inactive) | -0.129 (inactive) | 0.296 (inactive) | 0.299 | 0.0007 (inactive) | -0.0936 | 0.607 | 0.573 | -0.0139 |
| O=c1n(-c2ccccc2)c(=O)n2n1CC[C@@H]1C(=NOCc3ccccc3)[C@H]3O[C@H]3[C@@H](O)[C@@H]12 | -0.489 | -0.285 | -0.0494 | 0.472 | -0.267 | -0.0644 | -0.338 | -0.354 (inactive) | -0.0869 | -0.284 | -0.955 | -0.434 (inactive) | -0.326 (inactive) | -0.871 (inactive) | -0.0733 | -0.619 (inactive) | -0.274 | -0.131 | 0.116 | -0.0531 |
